# The panel holds about 83,000 compounds, 20% with a hit somewhere; the sample as a whole holds those more often.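 Results are percent growth after 48 hours of single-concentration exposure. 100 means growth as in untreated cells, lower positive values show inhibition; negative values down to -100 show cell death.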 Unmarked numbers belong to inactive results. Activity calls are given as the source filed them. How the source made its calls: active means growth percent below 10; inactive means the rest.
# Experiments:
# Experiment in all cases: NCI-60 one-dose screen, 48 h (100 = growth as untreated, 0 = no growth, -100 = all killed)
# Settings in all cases: 10 µM unless noted
# HCT-15 colon = tested on: HCT-15 colon
# HT29 colon = tested on: HT29 colon
# SNB-75 CNS = tested on: SNB-75 CNS
# SNB-19 CNS = tested on: SNB-19 CNS
# U251 CNS = tested on: U251 CNS
# PC-3 prostate = tested on: PC-3 prostate
# SK-MEL-5 melanoma = tested on: SK-MEL-5 melanoma
# UACC-62 melanoma = tested on: UACC-62 melanoma
# LOX IMVI melanoma = tested on: LOX IMVI melanoma
# SK-MEL-28 melanoma = tested on: SK-MEL-28 melanoma
# SK-MEL-2 melanoma = tested on: SK-MEL-2 melanoma
# EKVX NSCLC = tested on: EKVX NSCLC
# SN12C renal = tested on: SN12C renal
# UO-31 renal = tested on: UO-31 renal
# TK-10 renal = tested on: TK-10 renal
# ACHN renal = tested on: ACHN renal
# CAKI-1 renal = tested on: CAKI-1 renal
# A498 renal = tested on: A498 renal
# CCRF-CEM leukemia = tested on: CCRF-CEM leukemia
# MOLT-4 leukemia = tested on: MOLT-4 leukemia
Structure (SMILES),growth (HCT-15 colon),growth (HT29 colon),growth (SNB-75 CNS),growth (SNB-19 CNS),growth (U251 CNS),growth (PC-3 prostate),growth (SK-MEL-5 melanoma),growth (UACC-62 melanoma),growth (LOX IMVI melanoma),growth (SK-MEL-28 melanoma),growth (SK-MEL-2 melanoma),growth (EKVX NSCLC),growth (SN12C renal),growth (UO-31 renal),growth (TK-10 renal),growth (ACHN renal),growth (CAKI-1 renal),growth (A498 renal),growth (CCRF-CEM leukemia),growth (MOLT-4 leukemia)
COc1cc2c(c(OC)c1OC)C(=O)CC(c1cccc(C(=O)Nc3ccccc3Br)c1)O2 (stereo not given),88.1%,84%,76.2%,88.4%,94.8%,68.4%,80.2%,80.8%,84.2%,104%,87.7%,99.1%,80%,70.2%,94.2%,89.7%,84.6%,91%,68.9%,68.6%
COc1cc(N2C(=O)[C@H](Cl)C2c2ccc(SC)cc2)cc(OC)c1OC (stereo not given in full),4.62% (active),1.22% (active),73.9%,30.5%,7.72% (active),22.1%,-34.3% (active),29.5%,20.3%,65.7%,44.6%,28.6%,31.8%,40.6%,49.1%,30.3%,24.3%,-7.35% (active),11.4%,7.86% (active)
CCN1C(=O)N(c2ccccc2)C2NC(=S)N(/N=C/C=C/c3ccccc3OC)C21 (stereo not given),8.49% (active),7.61% (active),25.2%,32.7%,15.6%,29.3%,-14.1% (active),32.6%,15.4%,57.7%,50.8%,54%,17.9%,34.7%,75.7%,29.2%,19.5%,3.46% (active),11.4%,13.3%
CCN(CC)CCCNc1cc(OC)c(OC)c2cccnc12,72%,83.7%,102%,63.5%,52.6%,54.8%,62.4%,60.6%,34.2%,93.8%,88.1%,100%,57.3%,46.6%,98.9%,42.3%,52.5%,81.8%,74.6%,52.8%
O=C1CCCC1[n+]1ccccc1 (stereo not given),97.1%,61.4%,86.3%,103%,84.4%,81.7%,104%,96.5%,99%,84.3%,85.3%,92.6%,104%,90%,79.4%,105%,92.4%,126%,105%,113%
COC(=O)c1sccc1-c1cc(O)c(C(=O)Nc2ccccc2)s1,97.7%,90%,72%,107%,101%,90.4%,102%,91.2%,96.6%,110%,104%,71.9%,105%,69.9%,121%,94%,86.4%,115%,101%,96.9%
CCOC(=O)c1ccc[nH]1,93.9%,106%,84.2%,99.4%,96.6%,91.8%,98.4%,103%,94.1%,115%,99.3%,97.1%,105%,91.8%,98.3%,90.4%,74.3%,101%,92.1%,102%
CC1SC(c2ccccc2O)N(NC(=O)CCC(=O)c2nc3ncccc3[nH]2)C1=O (stereo not given),103%,105%,83.8%,101%,97.3%,92.3%,95.1%,99.4%,84.8%,113%,95.8%,85.7%,101%,66.9%,103%,97.4%,80.3%,90.6%,116%,123%
O=C(c1c[nH]c2ccccc12)c1n[nH]c(=S)n1-c1ccc([N+](=O)[O-])cc1,64.7%,98.6%,95.4%,116%,105%,83.9%,88.3%,93.1%,100%,107%,86.4%,94.6%,92.8%,75.2%,117%,96.1%,85.4%,87.9%,85.1%,86%
O=c1oc2ccccc2cc1-c1nn(-c2ccccc2)cc1-c1nn[nH]n1,100%,104%,76.2%,98%,104%,91.5%,102%,93.3%,89%,107%,104%,99.4%,96.2%,78.4%,101%,99.9%,87.6%,95.1%,104%,99%
Fc1ccc2[nH]cc(-c3nc(-c4c[nH]c5c(Cl)nccc45)cs3)c2c1,-39.6% (active),17.5%,49.9%,59.9%,13.8%,31.5%,60.4%,24%,16.2%,43.9%,73.4%,63.2%,65.9%,21.8%,33.8%,17.7%,49.2%,14%,28.5%,38.2%
COc1ccc(C(=O)/C=C/c2ccccc2)cc1S(N)(=O)=O,44.1%,63.6%,87.2%,40%,26.2%,74%,88.2%,79.2%,42%,107%,89.8%,95.6%,44.9%,54.7%,66.8%,74.9%,82.3%,85.3%,57.8%,57.5%
NCCCNc1nc2ccccc2c2c(=O)c3cc(Cl)ccc3sc12,-76.9% (active),-45.4% (active),47.9%,22.8%,-95.1% (active),-18.9% (active),46.9%,-6.22% (active),-90.5% (active),-30% (active),41%,57.4%,-66.5% (active),-71.7% (active),24.3%,-37.2% (active),22.1%,70.2%,-28.5% (active),-61.8% (active)
COc1cc2c(c(OC)c1OC)CCC(c1cccc(C(=O)Nc3ccc(Br)cc3)c1)O2 (stereo not given),61%,65.7%,61.8%,65.8%,75.5%,39.4%,55%,53%,65.2%,76.9%,46.4%,60.5%,47.1%,39.7%,77.4%,67.9%,73.6%,-3.18% (active),53.3%,25.1%
C[C@@H]1CN(c2cnc(C(=O)Nc3cc(F)cc4cccnc34)cn2)C[C@H](C)N1,35.7%,35.5%,69%,92.4%,76.6%,21.2%,102%,94.3%,72.7%,94%,105%,77%,83.2%,44.1%,72.2%,32.3%,66.2%,67.4%,26.9%,33%

# From PubChem BioAssay (NCI)
